Screening data (PubChem BioAssay)
Cycloheximide cs: affects cycloheximide protein synthesis inhibition readout, counter-screen; cell reporter, cycloheximide protein synthesis inhibition counterscreen; AID 2314; actives 12% (n = 300,000); max response, %; in the data active = max response mostly above about 13%, no sharp cut-off; inactive = mostly below about 14%; note: read at 38.3 µM for the half of the compounds with a filed dose
Shiga inhibitor: blocks Shiga toxin action in Vero cells | Vero cells, Shiga toxin protein synthesis inhibition reporter | inhibition, % at 38.7 µM | actives 9.2% (n = 290,000); in the data active = inhibition mostly above about 28%, no sharp cut-off; inactive = mostly below about 43%
LmPK inhibitor: LmPK (Leishmania mexicana) enzyme inhibition | Q27686 | purified LmPK, Kinase-Glo ATP luminescence, 1 h | Potency, µM (highest dose often 57.5 µM), hits mostly inhibitors | actives 0.37% (n = 290,000) | AID 1721
Target sequence (Q27686 whole entry, looked up): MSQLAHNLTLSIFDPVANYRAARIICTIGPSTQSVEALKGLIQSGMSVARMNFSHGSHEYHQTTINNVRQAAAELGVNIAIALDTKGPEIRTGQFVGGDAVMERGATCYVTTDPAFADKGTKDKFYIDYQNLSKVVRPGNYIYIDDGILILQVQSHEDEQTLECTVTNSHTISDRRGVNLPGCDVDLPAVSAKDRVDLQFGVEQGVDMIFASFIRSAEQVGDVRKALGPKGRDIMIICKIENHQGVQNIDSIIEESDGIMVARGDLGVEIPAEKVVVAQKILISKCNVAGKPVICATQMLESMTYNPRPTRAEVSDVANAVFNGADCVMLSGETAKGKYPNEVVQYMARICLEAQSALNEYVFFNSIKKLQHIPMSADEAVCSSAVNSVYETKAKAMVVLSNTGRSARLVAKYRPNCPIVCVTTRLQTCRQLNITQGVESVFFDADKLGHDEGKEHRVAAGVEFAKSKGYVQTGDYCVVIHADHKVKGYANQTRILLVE
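Pyruvate kinase activity monitored as ATP production (luciferase luminescence). Conditions: 0.1 nM enzyme, 0.5 mM PEP, 0.1 mM ADP, 1 h, RT; normalized against uninhibited and no-enzyme wells.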
RE007 growth inh: less growth of the S. pombe RE007 Vpr strain | S. pombe RE007 Vpr strain, BacTiter-Glo ATP luminescence, 24 h | Potency, µM (top dose mostly 92.2 µM), usual class: inhibitors | actives 0.21% (n = 360,000) | AID 651644; active = well fitted falling curve with a large enough effect; inconclusive = small, poorly fitted or top-dose-only effect; inactive = no such curve, though single readings can be large or run the other way; note: nearly all actives have a fitted effect of over 50% in size
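Fission yeast RE007 carrying one integrated HIV-1 vpr copy, seeded at OD 0.01 in PMG+AL medium with 23 nL pinned compound. Grown 24 h at 30 degrees; viability read by BacTiter-Glo luminescence after 5 min.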
FBPA Giardia inh: Giardia lamblia aldolase inhibition; Potency, µM (highest dose often 59.6 µM), usual class: inhibitors; actives 0.71% (n = 290,000); purified Giardia FBPA; AID 2451; A8B2U2; note: nearly all actives have a fitted effect of over 55% in size
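40 nM FBPA preincubated 10 min at RT with compound (up to 57.5 uM final), then substrate plus GAPDH/TPI/NAD/arsenate coupling and diaphorase/resazurin added. Fluorescence read after 20 min at RT, 525/598 nm.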
Tb PYK inh: T. brucei pyruvate kinase inhibition. Potency, µM (series often up to 76.8 µM), actives largely listed as inhibitors. actives 0.12% (n = 410,000). TbPYK enzyme, Kinase-Glo Plus ATP luminescence, 45 min. Q57TT1. AID 624173; note: nearly all actives have a fitted effect of over 50% in size
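Quantitative HTS: titrated library compounds versus trypanosomal pyruvate kinase in TEA buffer (pH 7.2) containing KCl, MgCl2, BSA and Tween-20. Reactions were initiated with ADP, 130 uM final. Kinase-Glo Plus luminescence was read after 45 min at RT.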
Of the large screens only hits and unclear results are named; the others gave an inactive call. Only a selection was taken, and hits are over-represented in it overall. Unless noted, calls come from the whole dose curve; as a rule, active = well fitted curve in the direction sought with a large enough effect; inconclusive = small, poorly fitted or top-dose-only effect, or another doubt; inactive = no such curve, though single readings can be large; an effect the other way counts as inactive or inconclusive.

O=C(OC(c1ccccc1)c1nccc2ccccc12)c1ccccc1 (configuration not stated)	none (no result: Cycloheximide cs, Shiga inhibitor, LmPK inhibitor, FBPA Giardia inh)
O=c1cc(-c2ccccc2)oc2ccc(Cl)cc12	none (no result: Cycloheximide cs, Shiga inhibitor, LmPK inhibitor, FBPA Giardia inh)
COc1cccc(/C=C2\SC(=S)N(CC3CCCO3)C2=O)c1 (configuration not stated)	Cycloheximide cs 26, Shiga inhibitor 38
CCCn1c(/C=C/c2cc[n+](C)cc2)nc2ccccc21	none
Cc1cc(NC(=O)Nc2cc(F)ccc2F)no1	Cycloheximide cs 9.2 (no result: RE007 growth inh)
CS(=O)(=O)c1ccc(C(=O)Nc2cc(S(C)(=O)=O)ccc2Cl)cc1	none
Cn1c(C(=O)N2CCCCCC2)cc2c(=O)n(C)c3ccccc3c21	Cycloheximide cs 20
O=C(c1ccccc1)c1cnc(-c2ccc(Cl)cc2)s1	Cycloheximide cs 39, Shiga inhibitor 116, LmPK inhibitor inconclusive (no result: Tb PYK inh)
CC(=O)c1ccc(NC(=O)C2Cc3ccccc3CN2C(=O)c2ccccc2)cc1 (configuration not stated)	Cycloheximide cs 11, Shiga inhibitor 41
CCC(NC(=O)c1ccccc1NC(=O)c1ccco1)C(=O)O (configuration not stated)	none
Brc1ccc(-c2nc(-c3ccncc3)no2)cc1	none
Cc1cc(C)nc(NC(=O)c2ccc(Cl)c(Cl)c2)n1	none
CNC(=O)CC1C(=O)N(C)C(=S)N1NC(=O)c1ccccc1 (configuration not stated)	none
O/N=C/c1ccccc1OCc1ccccc1F	Cycloheximide cs 26, Shiga inhibitor 38, RE007 growth inh inconclusive
O=C(/C(=C/O)N=Nc1ccc(Cl)cc1)c1ccncc1	RE007 growth inh 20µM (no result: FBPA Giardia inh)
O=S(=O)(c1ccc(F)cc1)N1CCN(c2nc(-c3ccc(F)cc3)nc3cc(Cl)ccc23)CC1	none (no result: LmPK inhibitor, RE007 growth inh, FBPA Giardia inh, Tb PYK inh)
Cc1ccc(C)c(CC(=O)N2CCCCC2c2cc(C(=O)Nc3cccc(C#N)c3)no2)c1 (configuration not stated)	none (no result: Cycloheximide cs, Shiga inhibitor, LmPK inhibitor, FBPA Giardia inh)
O=C(NN=Cc1c(O)ccc2ccccc12)c1ccc2c(c1)OCO2	none (no result: Cycloheximide cs, Shiga inhibitor, LmPK inhibitor, FBPA Giardia inh)
Cc1nc(NC(=O)c2ccc(Br)o2)ccc1Br	Cycloheximide cs 36, Shiga inhibitor 63
Cc1ccc(S(=O)(=O)N(C)C[C@H]2OCCCC[C@@H](C)Oc3ccc(N(C)C)cc3C(=O)N([C@H](C)CO)C[C@@H]2C)cc1	Tb PYK inh 7.9µM (no result: Cycloheximide cs, Shiga inhibitor, LmPK inhibitor, FBPA Giardia inh)
CC(C)(C)c1cc(NC(=O)c2cccs2)no1	none (no result: Cycloheximide cs, Shiga inhibitor, LmPK inhibitor, FBPA Giardia inh)
CCOC(=O)c1ccc(N2C(=O)CC(N3CCCC(C)C3)C2=O)cc1 (configuration not stated)	RE007 growth inh 3.2µM
CC(C)(C)c1cc(NC(=O)c2cccnc2)no1	Cycloheximide cs 31
COc1ccc(CNC(=O)COC(=O)C2=COCCO2)cc1	none
O=C(O)CC1c2ccccc2CCN1C(=O)Nc1cc(Cl)ccc1Cl (configuration not stated)	none (no result: Cycloheximide cs, Shiga inhibitor, LmPK inhibitor, RE007 growth inh, FBPA Giardia inh)
O=C(c1cc(-c2ccccc2)nc2ccccc12)N1CCN(c2ccccc2O)CC1	Cycloheximide cs 15, Shiga inhibitor 46 (no result: FBPA Giardia inh)
CCOC(=O)C1CCCN(C(=O)Cn2c(=O)c3cccn3c3cccnc32)C1 (configuration not stated)	none (no result: FBPA Giardia inh)
Cc1ccc(C(=O)N(CCCN(C)C)c2nc3ccc(Cl)cc3s2)cc1C	none
Cc1ccc(OCC(=O)N2CCCCCC2)c(C)c1	Cycloheximide cs 10
CCCCCCC(=O)Nc1ccc(Cl)cn1	Cycloheximide cs 32, Shiga inhibitor 100
CCNC(=O)C1CCCN(C(=O)c2ccc(OC)c(OC)c2)CC1 (configuration not stated)	none (no result: Cycloheximide cs, Shiga inhibitor, LmPK inhibitor, FBPA Giardia inh)
